Screening data deposited in PubChem by National Center for Advancing Translational Sciences (NCATS).
An excerpt weighted towards active compounds, which were near 5.7% of everything screened.
RORgamma inh: qHTS for inhibitors of ROR gamma transcriptional activity | 310,000 tested, 5.4% active | AID 2551, 2010 | Drosophila S2 Gal4-RORgamma UAS-luciferase reporter, 20 h | Nuclear receptor ROR-gamma (Mus musculus), P51450 | Potency, µM (doses to about 53.6 µM), hits mostly inhibitors; also: nearly all actives have a fitted effect of over 60% in size
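Schneider cells (Drosophila), stable Gal4 DBD–ROR gamma + UAS-luc; 1 hr cmpd preincubation; Cu2+ induction 700 uM final; 20 hr ambient; luminescence.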
VP16 counter: VP16 counterscreen qHTS for inhibitors of ROR gamma transcriptional activity; Drosophila S2 Gal4-VP16 UAS-luciferase, luminescence, 20 h; Potency, µM (top dose mostly 53.6 µM), usual class: inhibitors; 310,000 tested, 3.5% active;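 also: Gal4-VP16 expression switched on by copper sulfate through the metallothionein promoter; nearly all actives have a fitted effect of over 50% in size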
NPSR antag: qHTS Assay for Antagonists of the Neuropeptide S Receptor: cAMP Signal Transduction. Potency, µM (top dose mostly 38.3 µM), most hits filed as inhibitors. AID 1461, 2008. Q6W5P4. CHO-NPSR cells, cAMP TR-FRET, antagonist mode. 220,000 tested, 1% active; also: nearly all actives have a fitted effect of over 50% in size
B2AR arrestin: qHTS assay of beta-arrestin-biased ligands of beta2-adrenergic receptor | 330,000 tested, 0.02% active | Potency, µM (top dose mostly 46.1 µM), actives largely listed as activators | AID 492947, 2010 | beta-arrestin recruitment to beta2AR, cell-based reporter | Beta-2 adrenergic receptor (Homo sapiens), P07550; also: nearly all actives have a fitted effect of over 65% in size
Target sequence (P07550 whole entry, looked up): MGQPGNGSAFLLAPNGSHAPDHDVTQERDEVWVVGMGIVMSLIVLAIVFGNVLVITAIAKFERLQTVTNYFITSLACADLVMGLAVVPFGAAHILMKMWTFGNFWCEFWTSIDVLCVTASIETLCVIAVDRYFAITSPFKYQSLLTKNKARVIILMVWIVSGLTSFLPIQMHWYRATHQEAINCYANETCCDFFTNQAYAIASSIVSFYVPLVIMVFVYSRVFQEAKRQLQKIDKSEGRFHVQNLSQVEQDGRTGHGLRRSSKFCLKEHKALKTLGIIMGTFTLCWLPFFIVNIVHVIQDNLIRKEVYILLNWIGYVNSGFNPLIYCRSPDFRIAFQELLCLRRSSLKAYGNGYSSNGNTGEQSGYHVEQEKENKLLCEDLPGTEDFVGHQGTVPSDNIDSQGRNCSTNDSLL
Hits are given with their value; – = inactive; ? = inconclusive; · = no result given; ! = a repeat was not active; [ ] = remark or other dose. Calls follow the shape of the dose curve; as a rule, active = well fitted curve in the direction sought with a large enough effect; inconclusive = small, poorly fitted or top-dose-only effect, or another doubt; inactive = no such curve, though single readings can be large; an effect the other way counts as inactive or inconclusive.

SMILES	RORgamma inh	VP16 counter	NPSR antag	B2AR arrestin
CCC/C=C1/CCCOC(C(=O)NCCOC)(C(F)(F)F)C1 (stereo unspecified)	–	–	·	·
O=C1C2=C(C(=O)c3ccccc31)C1O[C@](CCCCN3C(=O)c4ccccc4C3=O)(Cc3c1ccc1ccccc31)O2	–[10 µM]	–[10 µM]	·	–[9.22 µM]
Cc1ccc(C(=O)N/N=C/c2ccoc2)cc1C	12.6µM	?	·	–
Cc1ccc(CNc2ccc3c(c2)ncn3C(C)(C)C)cc1	1.4µM	?	–	–
Cc1c(Cl)ccc2c(C(=O)NC(C)c3ccncc3)cc(-c3ccncc3)nc12 (stereo unspecified)	?	13µM	–	–
CC(C)COC(=O)CNc1n[nH]c(=S)[nH]c1=O	–	–	?	–
COc1ccc(-c2c(C3C4C=CCCC4(C)C(=O)N3Cc3ccccc3)ccc3ccccc23)cc1OC (stereo unspecified)	–	–	·	·
Cc1ccc2nc(-c3ccccn3)[nH]c2c1	4µM	6.3µM	·	–
CC(C)c1ccccc1NC(=S)NC1CCCCC1	0.45µM	10µM	–	–
Cc1ccc(-n2c(-c3cc(C)n(C)n3)n[nH]c2=S)cc1	11µM	–	–	–
Cc1ccc(C(=O)Nc2ccc3nc(C)sc3c2)s1	?	–	–	–
CCOc1ccc2nc(SC3CC(=O)N(c4ccccc4)C3=O)sc2c1 (stereo unspecified)	10µM	13µM	–	–
CNc1cc(C)nc(-n2nc(C)cc2C)n1	0.63µM	2.5µM	–	?
COc1ccc(NC(=O)CSc2nnc(COc3ccccc3)n2Cc2ccco2)cc1OC	–	11.2µM	–	–
O=C(Nn1cc(C(=O)Nc2ccc(F)cc2F)c2ccccc2c1=O)c1cnccn1	11µM	?	–	–
COc1c(C)cccc1C(=O)Nc1ccc(OCC(=O)N2CCOCC2)cc1C	1.8µM	?	·	–
CC(C)Cn1c(-c2cccc(S(=O)(=O)N3CCOCC3)c2)n[nH]c1=S	·	·	·	–
CC(=O)Nc1ccc(S(=O)(=O)NCc2ccncc2)cc1	7.1µM	2µM	–	–
COc1ccc(OC)c(-n2c(-c3cc(-c4ccco4)[nH]n3)n[nH]c2=S)c1	–	–	–	–
CCCC(=O)Nc1nc2ccc(C(=O)OCC)cc2s1	–	–	–	–
S=C(NCC1CCCO1)Nc1cc(Cl)c(Cl)cc1Cl (stereo unspecified)	3.2µM	18µM	–	–
Cc1nc2ccc3nc(NC(=O)c4ccc5c(c4)OCCO5)sc3c2s1	–	–	–	–
NCCCCCc1nnc(SCC(=O)Nc2cccc(Cl)c2)o1	–	–	–	–
O=C(NC1CCCCC1)N(Cc1nc2ccccc2c(=O)[nH]1)C1CCCC1	–[10 µM]	–	–[7.67 µM]	–
C/C(CC(=O)Nc1cccc(Br)c1)=N\NC(=O)c1ccc(O)cc1O	0.89µM	?	·	–
SMILES	RORgamma inh	VP16 counter	NPSR antag	B2AR arrestin
Cc1ccc(CN2CC(C(=O)Nc3nnc(SCc4c(Cl)cccc4Cl)s3)CC2=O)cc1 (stereo unspecified)	?	–	–	–
COc1cc2cc(CCCOC(=O)c3ccc(C#N)cc3)oc(=O)c2cc1OC	·	·	·	–
CCC(NC(=S)NCc1ccc(F)cc1)c1ccc(C)cc1 (stereo unspecified)	2.8µM	3.2µM	·	–
COc1ccc(NC(=O)CN(c2ccc(C)cc2)S(=O)(=O)c2c(C)nn(C)c2C)cc1	–	–	·	–
Cc1c(C(=O)NC(=S)Nc2ccc(N3CCOCC3)cc2)cccc1[N+](=O)[O-]	8.9µM	–	–	–
Cc1cc(Sc2nc(N)ncc2[N+](=O)[O-])ncn1	0.79µM	?	–	–
CC(C)CN1CC2(CCN(S(=O)(=O)c3ccccc3)CC2)C1	–	–	·	·
Fc1ccc(-c2csc(NC(=S)Nc3ccccc3)n2)cc1	0.891µM	3.16µM	·	–
CC(=O)Nc1ccc(S(=O)(=O)N(C)c2ccccc2)cc1	–	–	–	–
C=C(C)COc1ccc(-c2[nH]ncc2-c2ccc(OC)cc2)c(O)c1	11µM	?	–	–
CCOc1cc(NC(=S)NCC2CCCO2)c(OCC)cc1NC(=O)CC(C)C (stereo unspecified)	11µM	–	–	–
CC(=O)C[C@H](c1ccc([N+](=O)[O-])cc1)c1c(O)c2ccccc2oc1=O	–[2.98 µM]	–	·	·
COc1ccc(OC)c(-n2c(-c3ccc(C)cc3)n[nH]c2=S)c1	4µM	?	–	–
CSc1ccccc1NC(=O)CN(C)C(=O)C1CCN(C(=O)Nc2ccccc2)CC1	·	·	·	–
Cc1ccnc(NC(=S)NC(=O)/C=C/c2ccc(Cl)cc2)c1	14µM	13µM	–	–
Cc1cnc(C(=O)Nc2ccccc2-c2ccc(C)o2)cn1	7.1µM	?	–	–
COc1ccc(C2OC3C(CO)OC(n4cnc5c(=O)[nH]c(N)nc54)C3O2)cc1 (stereo unspecified)	–	–	·	·
CC[C@H](C)[C@H](NC(=O)[C@H](C)NC(=O)[C@H](CC(=O)O)NC(=O)[C@H](CO)NC(=O)[C@@H](N)Cc1cnc[nH]1)C(=O)N[C@@H](Cc1ccccc1)C(=O)N[C@H](C(=O)N[C@@H](CCC(N)=O)C(=O)N[C@@H](CCC(N)=O)C(=O)N[C@@H](Cc1ccc(O)cc1)C(=O)N[C@@H](CO)C(=O)N[C@@H](CCCCN)C(=O)N[C@@H](CC(C)C)C(=O)N[C@@H](CC(C)C)C(=O)N[C@@H](C)C(=O)N[C@@H](CCCCN)C(=O)N[C@@H](CC(C)C)C(=O)N[C@@H](C)C(=O)N[C@@H](CC(C)C)C(=O)N[C@@H](CCC(N)=O)C(=O)N[C@@H](CCCCN)C(=O)N[C@@H](Cc1ccc(O)cc1)C(=O)N[C@@H](CC(C)C)C(=O)N[C@@H](C)C(=O)N[C@@H](CO)C(=O)N[C@H](C(=O)N[C@@H](CC(C)C)C(=O)NCC(=O)N[C@@H](CO)C(=O)N[C@@H](CCCNC(=N)N)C(=O)N[C@H](C(=O)N[C@@H](CO)C(=O)N1CCC[C@H]1C(=O)N1CCC[C@H]1C(=O)N1CCC[C@H]1C(N)=O)[C@@H](C)O)[C@@H](C)CC)[C@@H](C)O	–	–	·	·
C=C1CC2C(=O)N(Cc3cc(OC)ccc3OC)C(C(=O)OCC)C1N2C (stereo unspecified)	–	–	·	·
CC(C)c1nnc(NC(=O)CCS(=O)(=O)c2nc(-c3cccs3)cc(C(F)(F)F)n2)s1	1.8µM	1.6µM	?	–
CCc1nnc(NC(=O)c2cc(-c3cccnc3)nc3ccccc23)s1	–	–	–	–
N#CC1=C(S)N(c2ccccc2)C(c2ccco2)NC1=O (stereo unspecified)	–	–	–	–
CC(C)(C)N1C(=O)c2ccc(C(=O)Nc3nccs3)cc2C1=O	7.08µM	?	–	–
Cc1ccc(-n2nc3cc(C)c(NC(=S)NC(=O)/C=C/c4ccco4)cc3n2)cc1	2.24µM	5.01µM	–	–
FC(F)C(F)(F)Oc1cccc(-c2n[nH]c(=S)n2Cc2ccccc2)c1	·	·	·	–
SMILES	RORgamma inh	VP16 counter	NPSR antag	B2AR arrestin
Cc1cccc(-n2c(=S)[nH]c3sc4c(c3c2=O)CCc2ccccc2-4)c1	0.35µM	1.4µM	–	–
O=C(/C=C/c1c(F)cccc1Cl)Nc1nc2ccccc2[nH]1	4.5µM	?	–	–
COc1cccc(-c2nnc(Nc3nc4c(F)cccc4s3)o2)c1	?	3.55µM	–	–
CCC(=O)Nc1ccc(NC(=S)NC(=O)/C=C/c2ccccc2)cc1	13µM	?	–	–
Cc1nc(NC2CCCCC2)c2nc(-c3ccccc3)n(CCCN3CCOCC3)c2n1	–	–	·	·
CCCn1nnc(NC(=S)NC(=O)C(C)(C)C)n1	3.5µM	8.9µM	–	–
COc1ccc(Cc2nc(C)cc(Cl)n2)cc1[N+](=O)[O-]	–	–	·	–
Cc1nn2c(NCCN3CCOCC3)c3c(nc2c1-c1ccccc1)CCCC3	1.6µM	3.5µM	–	–
N#Cc1c2n(c3c(=S)nc[nH]c13)CCCCC2	3.5µM	18µM	–	–
Cc1ccc2oc(=O)c(/C=C(\O)C(C)(C)C)nc2c1	5µM	–	–	–
